A selection: hits, their analogues and other compounds. The true share with any hit is near 9.8%.
KDM4E inh: inhibitors of human JMJD2E histone demethylase. JMJD2E catalytic domain, FDH-coupled NADH fluorescence (FDH is formaldehyde dehydrogenase). B2RXH2. Potency, µM (series often up to 57.1 µM), inactives show at the highest dose activity change, negative = inhibition, actives largely listed as inhibitors. hit rate 1.6% among 230,000; active = well fitted inhibition curve with a large enough effect, not every such curve was filed as active; inconclusive = small, poorly fitted or top-dose-only effect, or another doubt; inactive = no such curve, though single readings can be large or run the other way;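 also: potency is read from the fitted curve at half-maximal effect; 0% = wells with enzyme and -100% = buffer wells without enzyme; nearly all actives have a fitted effect of over 50% in size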
HttQ103 aggreg: mutant huntingtin aggregation inhibition; PC12 HttQ103-GFP aggregates, Acumen cytometry, 40 h; hit rate 1.1% among 220,000; AID 1688; Potency, µM (top dose mostly 46.1 µM), without a hit: at the top dose activity change, negative = inhibition, hits mostly inhibitors; also: potency is read from the fitted curve at half-maximal effect; % is scaled to controls: 0 for no effect and ±100 for the full control effect; nearly all actives have a fitted effect of over 60% in size
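PC12 cells stably carrying ecdysone-inducible HTT exon 1 Q103–GFP were induced with tebufenozide (100 nM final) and treated with library compounds in titration. GFP aggregates in lysates were counted by laser scanning cytometry.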
ALDH1A1 inh: blocks purified human ALDH1A1 activity; P00352; Purified ALDH1A1, NADH fluorescence, propionaldehyde substrate; Potency, µM (series often up to 75.3 µM), for the others: top-dose activity, negative = inhibition, usual class: inhibitors; hit rate 7.3% among 220,000; active = well fitted inhibition curve with a large enough effect, not every such curve was filed as active; inconclusive = small, poorly fitted or top-dose-only effect, or another doubt; inactive = no such curve, though single readings can be large or run the other way;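 also: potency is read from the fitted curve at half-maximal effect; plate controls were no enzyme wells and a reference inhibitor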
CBFb RUNX1 block: inhibitors of human CBF-beta and RUNX1 interaction; AlphaScreen CBFb-His/RUNX1-biotin binding, biochemical; Potency, µM (doses to about 59.8 µM), without a hit: at the highest dose activity, negative = inhibition, hits mostly inhibitors; 230,000 tested, under 10 active; AID 1477; also: % of control where 0% means no effect
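Compounds were screened at multiple concentrations against a preformed CBF-beta(His)/RUNX1(biotin) complex (30 nM of each) for 15 min at room temperature, followed by 90 min with nickel and streptavidin beads and AlphaScreen reading.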
HPGD inh: blocks human HPGD enzyme activity; AID 894; hit rate 4.3% among 150,000; Potency, µM, for inactives: at the highest dose activity change, negative = inhibition, most hits filed as inhibitors; purified HPGD, NADH fluorescence kinetic, PGE2 substrate; active = well fitted inhibition curve with a large enough effect, not every such curve was filed as active; inconclusive = small, poorly fitted or top-dose-only effect, or another doubt; inactive = no such curve, though single readings can be large or run the other way; also: potency is read from the fitted curve at half-maximal effect; % is scaled to controls: 0 for no effect and ±100 for the full control effect
Target sequence (P15428 whole entry, looked up): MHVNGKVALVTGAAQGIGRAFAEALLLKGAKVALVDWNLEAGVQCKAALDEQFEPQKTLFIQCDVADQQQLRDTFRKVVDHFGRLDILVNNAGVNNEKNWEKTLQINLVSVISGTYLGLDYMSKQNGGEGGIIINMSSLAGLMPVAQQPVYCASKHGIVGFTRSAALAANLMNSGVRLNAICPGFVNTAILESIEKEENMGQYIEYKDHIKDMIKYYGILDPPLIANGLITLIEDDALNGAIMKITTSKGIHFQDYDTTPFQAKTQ
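20 nM HPGD preincubated 15 min at room temperature with compound in 50 mM Tris-HCl pH 8, 0.01% Tween 20. Started with 1 mM NAD+ and 30 uM prostaglandin E2; NADH fluorescence (360/450 nm) read 5 times over 30-s intervals, last minus first.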
HTT cytoprotect: protects HTT-Q103 PC12 cells, measured by ATP; PC12 HTT-Q103 induced, cytoprotection, ATP luminescence, 40 h; Potency, µM (series often up to 56.4 µM), without a hit: cytoprotection (ATP increase), hits mostly activators; hit rate 0.14% among 230,000; also: potency is read from the fitted curve at half-maximal effect; % of control where 0% means no effect; nearly all actives have a fitted effect of over 45% in size
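PC12 cells with ecdysone-inducible HTT exon 1 Q103-GFP, induced with 100 nM tebufenozide and co-treated with library compounds in a dose series (1536-well, 1500 cells/well). Cytoprotection read as ATP content by ATPlite luminescence.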
The depositor's hits bear a star; [ ] = remark or other dose. Unless noted, calls follow the shape of the dose curve; as a rule, active = well fitted curve in the direction sought with a large enough effect; inconclusive = small, poorly fitted or top-dose-only effect, or another doubt; inactive = no such curve, though single readings can be large; an effect the other way counts as inactive or inconclusive.

Screening Cc1nnc(NC(=O)CSc2nccn2-c2ccc(F)cc2)s1 returned KDM4E inh 7%, HttQ103 aggreg -1%, ALDH1A1 inh 7%, CBFb RUNX1 block 2% and HTT cytoprotect -35%.
CCNc1nc(SC(C)C(=O)OC)nc(N2CCOCC2)n1 (configuration not stated) was read as KDM4E inh 12%, HttQ103 aggreg 21%, ALDH1A1 inh 19µM*, CBFb RUNX1 block 2%, HPGD inh -10% and HTT cytoprotect 11%.
For COc1cc(SC#N)ccc1N=Cc1c(C)[nH]n(-c2ccc(C)cc2C)c1=O the results were KDM4E inh -2%, HttQ103 aggreg inconclusive, ALDH1A1 inh 0.71µM*, CBFb RUNX1 block 1%, HPGD inh 8.9µM* and HTT cytoprotect inconclusive.
COc1cc2c(C(=O)N3CCN(C)CC3)c(C)n(-c3ccccc3)c2cc1Br was read as KDM4E inh 0%, HttQ103 aggreg 7%, ALDH1A1 inh inconclusive, CBFb RUNX1 block -3%, HPGD inh -26% and HTT cytoprotect -16%.
For COc1cc([N+](=O)[O-])cc(/C=N/NC(=O)c2cncc(Br)c2)c1O the results were KDM4E inh 14µM*, HttQ103 aggreg 1%[9.22 µM] and HTT cytoprotect 28%[10 µM].
Screening N[C@@H](CSc1nc2ccccn2c1[N+](=O)[O-])C(=O)O returned ALDH1A1 inh 11%[13.5 µM], HPGD inh -9% and HTT cytoprotect -3%[10 µM].
`COCCn1c(C23CC4CC(CC(C4)C2)C3)n[nH]c1=S` gave KDM4E inh 3%, HttQ103 aggreg -31%, ALDH1A1 inh -101%, CBFb RUNX1 block inconclusive, HPGD inh 25µM* and HTT cytoprotect 15%.
Cc1ccc(C)c(N2CCN(C(=O)c3ccc(CS(=O)(=O)c4ccccc4C)o3)CC2)c1 was read as KDM4E inh 3%, HttQ103 aggreg 28µM*, ALDH1A1 inh inconclusive, CBFb RUNX1 block -8%, HPGD inh -8% and HTT cytoprotect -8%[10 µM].
Screening COC(=O)c1cc(NC(=O)/C=C/c2ccccc2)ccc1O returned KDM4E inh -4%, HttQ103 aggreg 1%[9.22 µM], ALDH1A1 inh 1%, CBFb RUNX1 block -2% and HTT cytoprotect -34%[10 µM].
`C=C(C)COc1ccc(-c2n[nH]c(C)c2-c2ccc(Br)cc2)c(O)c1` gave KDM4E inh 6%, HttQ103 aggreg 7.9µM*, ALDH1A1 inh inconclusive, CBFb RUNX1 block 1%, HPGD inh inconclusive and HTT cytoprotect -16%.
For COc1cccc(OC)c1C(=O)N1CCOCC1 the results were KDM4E inh 0%, HttQ103 aggreg 12%, ALDH1A1 inh -1%, CBFb RUNX1 block 10%, HPGD inh -7% and HTT cytoprotect -9%[0.074 µM].
Screening CC1CCN(CC[C@@H]2CCCN2S(=O)(=O)c2cccc(O)c2)CC1 returned HTT cytoprotect 13%[1.9 µM].
CCCOc1ccc(C(=O)NNC(=S)NC(=O)c2ccco2)cc1 was read as KDM4E inh inconclusive, HttQ103 aggreg 1%[9.22 µM], CBFb RUNX1 block -17% and HTT cytoprotect inconclusive.
O=S(=O)(NCC(c1cccnc1)N1CCN(c2ccccc2)CC1)c1cccs1 (configuration not stated) was read as KDM4E inh -22%, HttQ103 aggreg 7%, ALDH1A1 inh 2.5µM*, CBFb RUNX1 block -4%, HPGD inh -11% and HTT cytoprotect 8%[10 µM].
